Measured values from PubChem BioAssay (NCI).
About 79,000 compounds went through this panel and 15% of them were active in at least one assay; those are over-represented in the sample as a whole. The source made the active and inactive calls. Cut-off read from the data, not from the text of the source: active = growth inhibition above about 70%; inactive = the rest.

Assays:
[1] = NCI Yeast Anticancer Drug Screen. Data for the rad52 strain (AID 147);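 note: 0% = growth of vehicle-treated control cultures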; conditions: S. cerevisiae rad52 mutant growth inhibition, hits give high values
Summary of the method: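 Read-out: growth inhibition versus vehicle-treated controls. Cells were a DNA repair-deficient yeast strain treated with compounds.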

[2] = NCI Yeast Anticancer Drug Screen. Data for the wt1 strain (AID 149);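 note: 0% = growth of vehicle-treated wt1 cultures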; conditions: S. cerevisiae wt1 strain (SPY 50644) growth inhibition, hits give high values
Summary of the method: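 wt1 yeast, compound-treated; % growth inhibition vs vehicle control.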

[3] = NCI Yeast Anticancer Drug Screen. Data for the rad50EPP+ strain (AID 151);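 note: 0% = growth of vehicle-treated control cultures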; conditions: S. cerevisiae rad50 mutant strain, hits give high values
Summary of the method: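 Growth inhibition read against vehicle controls in rad50EPP+ yeast, a strain altered in DNA damage repair, after compound exposure.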

[4] = NCI Yeast Anticancer Drug Screen. Data for the mgt1 strain (AID 153); conditions: S. cerevisiae mgt1 mutant growth inhibition, hits give high values
Summary of the method: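 mgt1 yeast grown with test compound; read-out is growth inhibition versus vehicle-treated cultures.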

[5] = NCI Yeast Anticancer Drug Screen. Data for the rad50 strain (AID 155);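 note: 0% = growth of vehicle-only cultures of the same strain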; conditions: S. cerevisiae rad50 strain growth inhibition, hits give high values
Summary of the method: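 Genetically altered yeast (DNA repair pathway); compound treatment; growth inhibition vs vehicle ctrl.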

[6] = NCI Yeast Anticancer Drug Screen. Data for the mec2-1 strain (AID 157); conditions: S. cerevisiae mec2-1 strain, hits give high values
Summary of the method: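 Yeast mec2-1 mutant treated with compound. Readout: growth inhibition vs vehicle controls.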

[7] = NCI Yeast Anticancer Drug Screen. Data for the rad14 strain (AID 159);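 note: 0% = growth of vehicle-treated control cultures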; conditions: S. cerevisiae rad14 strain growth inhibition, hits give high values
Summary of the method: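 Test compounds were applied to a repair-deficient yeast strain. Its growth was then compared with that of cultures given vehicle alone, and inhibition was expressed relative to those controls.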

[8] = NCI Yeast Anticancer Drug Screen. Data for the sgs1 mgt1 strain (AID 161);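 note: 0% = growth of cultures given vehicle only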; conditions: S. cerevisiae sgs1 mgt1 strain, hits give high values
Summary of the method: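 Genetically altered yeast, compound exposure, growth inhibition relative to vehicle.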

[9] = NCI Yeast Anticancer Drug Screen. Data for the CLN2oe strain (AID 163);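 note: 0% = growth of vehicle-only control cultures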; conditions: S. cerevisiae CLN2oe strain, hits give high values
Summary of the method: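 Read-out: yeast growth inhibition, expressed relative to vehicle-only controls. The strain bears an engineered cell-cycle alteration.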

[10] = NCI Yeast Anticancer Drug Screen. Data for the cln2 rad14 strain (AID 165);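 note: 0% = growth equal to vehicle treated cultures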; conditions: S. cerevisiae cln2 rad14 strain, hits give high values
Summary of the method: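 cln2 rad14 yeast strain; compound exposure; growth inhibition read vs vehicle controls.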

[11] = NCI Yeast Anticancer Drug Screen. Data for the bub3 strain (AID 167); conditions: S. cerevisiae bub3 mutant strain, hits give high values
Summary of the method: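 Yeast carrying a defined mutation is treated with each compound, and growth is compared with that of vehicle-exposed cells to give inhibition.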

[12] = NCI Yeast Anticancer Drug Screen. Data for the wt2 strain (AID 169);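 note: 0% = growth of vehicle-treated yeast cultures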; conditions: S. cerevisiae wt2 strain growth inhibition, hits give high values
Summary of the method: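 Read-out: growth inhibition versus vehicle-treated control cultures after compound exposure of the yeast strain.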

[13] = NCI Yeast Anticancer Drug Screen. Data for the mlh1 strain (AID 171);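 note: 0% = growth of vehicle-treated control cultures of the same strain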; conditions: S. cerevisiae mlh1 strain growth inhibition, hits give high values
Summary of the method: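 Read-out: growth inhibition versus vehicle controls. Strain: engineered yeast with a defined DNA repair or cell cycle defect, compound-treated.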

[14] = NCI Yeast Anticancer Drug Screen. Data for the sgs1 strain (AID 173);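 note: 0% = growth of vehicle-only control cultures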; conditions: S. cerevisiae sgs1 mutant, hits give high values
Summary of the method: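 Read-out: yeast growth inhibition relative to vehicle controls, following compound exposure of a strain with a defined DNA repair/cell cycle alteration.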

[15] = NCI Yeast Anticancer Drug Screen. Data for the mlh1 rad18 strain (AID 175); conditions: S. cerevisiae mlh1 rad18 strain growth inhibition, hits give high values
Summary of the method: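 Yeast w/ defined DNA-repair lesions; compound exposure; growth vs vehicle controls → % inhibition.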

[16] = NCI Yeast Anticancer Drug Screen. Data for the rad18 strain (AID 177); conditions: S. cerevisiae rad18 mutant growth inhibition, hits give high values
Summary of the method: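 Readout: growth inhibition vs vehicle controls. Cells: genetically altered yeast strain, DNA repair defect.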

[17] = at 5.0 µM (retest, dose inferred, filed as 0.5)
[18] = at 50.0 µM (retest, dose inferred, filed as 5.0)

Measured: growth inhibition

Clc1nc(Cl)nc(Nc2cccc3ccccc23)n1
inactive: [1]; at 1.2 µM 13% | [1]; at 3.7 µM 32% | [1]; at 11.0 µM 64% | [2]; at 1.2 µM 6% | [2]; at 3.7 µM 14% | [2]; at 11.0 µM 36% | [3]; at 1.2 µM 21% | [3]; at 3.7 µM 50% | [3]; at 11.0 µM 49% | [4]; at 1.2 µM 18% | [4]; at 3.7 µM 26% | [4]; at 11.0 µM 54% | [5]; at 1.2 µM 4% | [5]; at 3.7 µM 21% | [5]; [17] 29% | [5]; at 11.0 µM 52% | [6]; at 1.2 µM 23% | [6]; at 3.7 µM 42% | [6]; [17] 10% | [6]; at 11.0 µM 58% | [7]; at 1.2 µM -4% | [7]; at 3.7 µM 15% | [7]; at 11.0 µM 48% | [8]; [17] 19% | [8]; [18] 39% | [9]; at 1.2 µM 26% | [9]; at 3.7 µM 31% | [9]; at 11.0 µM 51% | [10]; [17] 44% | [11]; at 1.2 µM 33% | [11]; at 3.7 µM 45% | [11]; [17] 64% | [12]; at 1.2 µM -12% | [12]; at 3.7 µM 15% | [12]; at 11.0 µM 51% | [13]; at 1.2 µM 27% | [13]; at 3.7 µM 51% | [14]; at 1.2 µM 31% | [14]; at 3.7 µM 47% | [15]; [17] 69% | [16]; at 1.2 µM 11% | [16]; at 3.7 µM 14% | [16]; at 11.0 µM 50%
active: [1]; at 33.0 µM 93% | [1]; at 100.0 µM 98% | [2]; at 33.0 µM 88% | [2]; at 100.0 µM 98% | [3]; at 33.0 µM 85% | [3]; at 100.0 µM 95% | [4]; at 33.0 µM 95% | [4]; at 100.0 µM 98% | [5]; at 33.0 µM 93% | [5]; [18] 92% | [5]; at 50.0 µM 86.9% | [5]; at 100.0 µM 97% | [6]; at 33.0 µM 97% | [6]; [18] 96% | [6]; at 50.0 µM 90% | [6]; at 100.0 µM 98% | [7]; at 33.0 µM 95% | [7]; at 100.0 µM 98% | [8]; at 50.0 µM 86.7% | [9]; at 33.0 µM 94% | [9]; at 100.0 µM 99% | [10]; [18] 95% | [10]; at 50.0 µM 71.4% | [11]; at 11.0 µM 80% | [11]; at 33.0 µM 96% | [11]; [18] 97% | [11]; at 50.0 µM 86.2% | [11]; at 100.0 µM 99% | [12]; at 33.0 µM 93% | [12]; at 100.0 µM 98% | [13]; at 11.0 µM 85% | [13]; at 33.0 µM 97% | [13]; at 100.0 µM 98% | [14]; at 11.0 µM 77% | [14]; at 33.0 µM 96% | [14]; at 100.0 µM 98% | [15]; [18] 94% | [15]; at 50.0 µM 80.3% | [16]; at 33.0 µM 91% | [16]; at 100.0 µM 98%
